# Data as given in the supplement of paper PMC8728848.
# Only a selection was taken, and the strongest signals are over-represented in it overall.
# B1: ArathEULS3 (Arabidopsis thaliana), Q945P1 (protein)
# chain: MEHHHQHHRHHQRDDGEDDRQSFGVPPPHVDAPPQPHGLYQSQPHFDPYAPTPQAPAPYRSETQFEPHAPPPYRSEPYFETPAPPPSFGHVSHVGHQSPNESYPPEHHRYGGYQQPSNSLLESHGDHSGVTHVAHHSSNQPQSSSGVYHKPDENRLPDNLAGLAGRATVKVYSKAEPNYNLTIRDGKVILAPADPSDEAQHWYKDEKYSTKVKDADGHPCFALVNKATGEAMKHSVGATHPVHLIRYVPDKLDESVLWTESKDFGDGYRTIRMVNNTRLNVDAYHGDSKSGGVRDGTTIVLWDWNKGDNQLWKIFPFILEQKLISEEDLNSAVDHHHHHH
# Experiments:
# Experiment in all cases: glycan array binding signal (z-score within array); higher = stronger binding
# Conditions in all cases: glycan notation: IUPAC condensed, linker removed
# [1] = molecular target: Fuc(a1-2)Gal(b1-3)GlcNAc
# In short: (§1)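 The binding signal is a Z-score computed within each array and averaged over linkers. Arrays of the same protein sequence at different concentrations or buffers were also averaged together. Data originate from 3228 arrays in the Consortium for Functional Glycomics database, kept only where the protein sequence was available.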
# [2] = molecular target: Fuc(a1-2)Gal(b1-3)GlcNAc(b1-2)Man(a1-3)[Fuc(a1-2)Gal(b1-3)GlcNAc(b1-2)Man(a1-6)]Man(b1-4)GlcNAc(b1-4)[Fuc(a1-6)]GlcNAc
# In short: as §1
# [3] = molecular target: Fuc(a1-2)Gal(b1-4)GlcNAc(b1-2)[Fuc(a1-2)Gal(b1-4)GlcNAc(b1-4)]Man(a1-3)[Fuc(a1-2)Gal(b1-4)GlcNAc(b1-2)Man(a1-6)]Man(b1-4)GlcNAc(b1-4)GlcNAc
# In short: as §1
# [4] = molecular target: Fuc(a1-2)Gal(b1-4)[Fuc(a1-3)]GlcNAc(b1-2)Man(a1-3)[Fuc(a1-2)Gal(b1-4)[Fuc(a1-3)]GlcNAc(b1-2)Man(a1-6)]Man(b1-4)GlcNAc(b1-4)GlcNAc
# In short: as §1
# [5] = molecular target: Fuc(a1-2)Gal(b1-4)[Fuc(a1-3)]GlcNAc(b1-3)GalNAc
# In short: as §1
# [6] = molecular target: Fuc(a1-2)Gal6S(b1-3)GlcNAc
# In short: as §1
# [7] = molecular target: Fuc(a1-2)[Gal(a1-3)]Gal
# In short: as §1
# [8] = molecular target: Fuc(a1-2)[GalNAc(a1-3)]Gal(b1-4)GlcNAc
# In short: as §1
# [9] = molecular target: Fuc(a1-2)[GalNAc(a1-3)]Gal(b1-4)GlcNAc(b1-3)GalNAc
# In short: as §1
# [10] = molecular target: Fuc(a1-2)[GalNAc(a1-3)]Gal(b1-4)[Fuc(a1-3)]GlcNAc(b1-3)GalNAc
# In short: as §1
# [11] = molecular target: Gal(a1-3)Gal(b1-3)GlcNAc(b1-2)Man(a1-3)[Gal(a1-3)Gal(b1-3)GlcNAc(b1-2)Man(a1-6)]Man(b1-4)GlcNAc(b1-4)GlcNAc
# In short: as §1
# [12] = molecular target: Gal(a1-3)Gal(b1-3)[Fuc(a1-4)]GlcNAc(b1-2)Man(a1-3)[Gal(a1-3)Gal(b1-3)[Fuc(a1-4)]GlcNAc(b1-2)Man(a1-6)]Man(b1-4)GlcNAc(b1-4)GlcNAc
# In short: as §1
# [13] = molecular target: Gal(a1-4)Gal(b1-4)Glc
# In short: as §1
# [14] = molecular target: Gal(a1-6)Glc
# In short: as §1
# [15] = molecular target: Gal(b1-3)GlcNAc(a1-6)Gal(b1-4)GlcNAc
# In short: as §1
# [16] = molecular target: Gal(b1-4)GlcNAc(b1-2)Man(a1-6)Man(b1-4)GlcNAc(b1-4)GlcNAc
# In short: as §1
# [17] = molecular target: Gal(b1-4)GlcNAc(b1-2)[Gal(b1-4)GlcNAc(b1-4)]Man(a1-3)[GlcNAc(b1-4)][Gal(b1-4)GlcNAc(b1-2)[Gal(b1-4)GlcNAc(b1-6)]Man(a1-6)]Man(b1-4)GlcNAc(b1-4)GlcNAc
# In short: as §1
# [18] = molecular target: Gal(b1-4)GlcNAc(b1-2)[Gal(b1-4)GlcNAc(b1-6)]Man(a1-6)[Gal(b1-4)GlcNAc(b1-2)Man(a1-3)]Man(b1-4)GlcNAc(b1-4)[Fuc(a1-6)]GlcNAc
# In short: as §1
# [19] = molecular target: Gal3S(b1-3)GlcNAc
# In short: as §1
# [20] = molecular target: GalNAc(b1-3)GalNAc
# In short: as §1
# [21] = molecular target: GalNAc4S6S(b1-4)GlcNAc
# In short: as §1
# [22] = molecular target: GlcNAc(a1-4)Gal(b1-4)GlcNAc(b1-3)Gal(b1-4)Glc
# In short: as §1
# [23] = molecular target: GlcNAc(a1-4)Gal(b1-4)GlcNAc(b1-3)Gal(b1-4)GlcNAc(b1-3)Gal(b1-4)GlcNAc
# In short: as §1
# [24] = molecular target: GlcNAc(a1-4)Gal(b1-4)GlcNAc(b1-3)Gal(b1-4)[Fuc(a1-3)]GlcNAc(b1-3)Gal(b1-4)[Fuc(a1-3)]GlcNAc
# In short: as §1
# [25] = molecular target: GlcNAc(b1-3)Man
# In short: as §1
# [26] = molecular target: GlcNAc(b1-3)[GlcNAc(b1-6)]GalNAc
# In short: as §1
# [27] = molecular target: Man(a1-2)Man(a1-3)[Man(a1-2)Man(a1-6)]Man(a1-6)[Man(a1-2)Man(a1-2)Man(a1-3)]Man(b1-4)GlcNAc(b1-4)GlcNAc
# In short: as §1
# [28] = molecular target: Man(a1-3)[Man(a1-6)]Man
# In short: as §1
# [29] = molecular target: Man(a1-3)[Man(a1-6)]Man(a1-6)[Man(a1-3)]Man
# In short: as §1
# [30] = molecular target: Neu5Ac(a2-3)Gal(b1-3)[Fuc(a1-4)]GlcNAc
# In short: as §1
binder,measurement,setting,value
B1,glycan array binding signal (z-score),[1],-0.25
same,glycan array binding signal (z-score),[2],0.265
same,glycan array binding signal (z-score),[3],0.36
same,glycan array binding signal (z-score),[4],1.64
same,glycan array binding signal (z-score),[5],11.8
same,glycan array binding signal (z-score),[6],-0.322
same,glycan array binding signal (z-score),[7],-0.303
same,glycan array binding signal (z-score),[8],-0.305
same,glycan array binding signal (z-score),[9],-0.012
same,glycan array binding signal (z-score),[10],7.35
same,glycan array binding signal (z-score),[11],4.38
same,glycan array binding signal (z-score),[12],0.898
same,glycan array binding signal (z-score),[13],-0.332
same,glycan array binding signal (z-score),[14],-0.342
same,glycan array binding signal (z-score),[15],-0.235
same,glycan array binding signal (z-score),[16],2.12
same,glycan array binding signal (z-score),[17],5.54
same,glycan array binding signal (z-score),[18],-0.026
same,glycan array binding signal (z-score),[19],-0.279
same,glycan array binding signal (z-score),[20],0.511
same,glycan array binding signal (z-score),[21],-0.105
same,glycan array binding signal (z-score),[22],-0.112
same,glycan array binding signal (z-score),[23],-0.273
same,glycan array binding signal (z-score),[24],3.11
same,glycan array binding signal (z-score),[25],-0.164
same,glycan array binding signal (z-score),[26],-0.203
same,glycan array binding signal (z-score),[27],-0.229
same,glycan array binding signal (z-score),[28],-0.26
same,glycan array binding signal (z-score),[29],-0.266
same,glycan array binding signal (z-score),[30],-0.211
